In PubChem BioAssay AID1345083 (National Center for Advancing Translational Sciences (NCATS), 2018):
The whole screen tested about 94,000 compounds, of which about 6,200 (6.6%) were called active. Roughly 31% stayed inconclusive and do not appear here. What follows is part of a selection rich in actives, with near analogues and random picks from the rest. Unmarked numbers belong to inactive results. Calls follow the shape of the dose curve; as a rule, active = well fitted inhibition curve with a large enough effect; inconclusive = small, poorly fitted or top-dose-only effect; inactive = flat fitted curve, though single readings scatter.

Experiment: Cytotoxic Profiling in HEK 293 Cell Line of Diverse Libraries Using Quantitative High-Throughput Screening; also: nearly all actives have a fitted effect of over 60% in size
Conditions: HEK 293 viability, ATP luminescence (CellTiter-Glo), 48-72 h; series mostly up to 115 µM; activity change, negative = cytotoxicity: at the top concentration
From the text: Cell-based phenotypic screening is a commonly used approach to discover biological pathways, novel drug targets, chemical probes and high-quality hit-to-lead molecules. Many hits identified from high-throughput screening campaign are ruled out through a series of follow-up potency, selectivity/specificity, and cytotoxicity assays. Prioritization of molecules with little or no cytotoxicity for a more in-depth downstream evaluation influence the future direction of projects, so cytotoxicity profiling of the screening libraries at early stage is essential for increasing the likelihood of candidate success. In this study, we analyzed results from a cell-based cytotoxicity screening campaign, comprising nearly 10,000 compounds in NCATS annotated libraries, and over 100,000 compounds in a diversity library, evaluated in four normal cell lines (HEK 293, NIH 3T3, CRL-7250 and HaCat) and a cancer cell line (KB 3-1, a HeLa subline) with overall screening outcomes, hit rates, pan-activity and selectivity. For the annotated library, we also examined the primary targets and mechanistic pathways regularly associated with cell death. To our knowledge, this is the first study to use high-throughput screening to profile large libraries for cytotoxicity assessment in both normal and cancer cell lines. In summary, the results generated here constitutes a valuable resource for the scientific community and provides insight on identifying cytotoxic compounds with particular mechanisms of action, and prioritizing compounds with suitable cytotoxicity profile for further evaluation.
HEK 293 cells were seeded into white 1536-well plates using a Multidrop Combi peristaltic dispenser (ThermoFisher, Waltham, MA) at a density of 250 cells/well in 5 uL of medium respectively. A pintool (Kalypsys) was used to transfer 23 nL of compound solution to the 1536-well assay plates. After 48 or 72 hr incubation at 37 degree Celsius, 5% CO2 and 95% humidity, 2.5 uL of CellTiter-Glo (Promega) was dispensed into each well using a dispenser (Aspect Automation, St. Paul, MN) with solenoid valves (Lee Valves, Westbrook CT). Plates were left at room temperature for 10 min before imaging the ATP-coupled luminescence using a ViewLux microplate imager (PerkinElmer, Waltham, MA).
% is scaled to controls: 0 for no effect and ±100 for the full control effect; potency is read from the fitted curve at half-maximal effect.

SMILES | activity change, negative = cytotoxicity | outcome | Potency
O=C1CC(c2ccccc2)N(C(=O)CNC(=O)c2cnccn2)CCCCCCN1 (stereo not given) | -3.36% |  | 
O=C(Cn1ccn2nc(-c3ccc(F)cc3)c(CO)c2c1=O)Nc1ccc(F)cc1F | 11.8% |  | 
Cc1ccc(S(=O)(=O)Cc2noc([C@@H]3C[C@@H](O)CN3Cc3cccs3)n2)cc1 | -16.9% [at 172 µM] |  | 
CN1CC(=O)N(c2cccnc2)Cc2c1ncnc2N1CCN(c2ccccn2)CC1 | 3.25% |  | 
Cc1noc(C)c1[S+](=O)([O-])N1CC(Oc2ccc(F)c(F)c2)C1 | -8.54% |  | 
Cc1ccc(C(=O)NC2CCN(c3cc(-c4cccs4)[nH]n3)C2)cc1 (stereo not given) |  | inactive | 
Cc1noc(C)c1S(=O)(=O)N1CCC(c2noc(-c3ccccn3)n2)C1 (stereo not given) | -0.0231% |  | 
O=C(NC1CCCCC1)C1CN(S(=O)(=O)c2cccc(Cl)c2)CC12CCOCC2 (stereo not given) | -15.6% |  | 
Cc1nsc(NC(=O)N2CCC(CO)CC2)n1 | -4.07% |  | 
COc1ccc(CN2CCC3(COc4ncccc4[S+](=O)([O-])N3)C2)cc1 (stereo not given) | -6.89% |  | 
Cc1cccc(C(=O)N2CCC(CC(=O)NCc3ccccc3)C2)c1 (stereo not given) | -0.159% |  | 
COCCn1c(C)cnc1CC1CCN(C(=O)c2ccc(OC)cc2OC)CC1 |  | inactive | 
O=C(C1CCC1)N1CCC(Oc2cccnc2)C1 (stereo not given) | 13.3% |  | 
CC1(c2noc(C3CCOCC3)n2)CCN(Cc2c(F)cccc2Cl)CC1 | -21.5% |  | 
O=C1CCN(C(=O)C2CCN(S(=O)(=O)Cc3ccccc3)CC2)CCCCCCN1 | -1.97% |  | 
O=C1Cc2c(-c3ccc(F)cc3F)n[nH]c2CN1Cc1ccccc1F | -17.9% [at 172 µM] |  | 
CNC(=O)c1noc([C@@H]2CC(F)(F)CN2Cc2ccc(C)cn2)n1 | 1.02% |  | 
CC(C)(C)c1ccnc(N[C@H]2CO[C@H]3[C@@H]2OC[C@H]3OC(=O)Nc2cccc(C(F)(F)F)c2)n1 |  |  | 39.8 µM (active)
CC(=O)Nc1cccc(-c2nnc3n2CCCC3)c1 | 24.3% |  | 
CCc1cccc(C)c1NC(=O)CN1C(=O)C(c2ccccc2)=NC12CCCC2 | -26% |  | 
CCNC(=O)O[C@@H]1CO[C@H]2[C@@H]1OC[C@@H]2NC(=S)Nc1cccc2ccccc12 |  |  | 70.8 µM (active)
CN(CC1(C)CCOCC1)S(=O)(=O)C1CC1 | -3.58% |  | 
CNC(=O)c1cc(C)nc2onc(C3CCCN3C(=O)c3ccccc3OC)c12 (stereo not given) |  | inactive | 
CSc1ccc(-c2cccc(CN3CCC(N[S+](=O)([O-])c4cccs4)CC3)c2)cc1 |  |  | 22.4 µM (active)
CC1(c2ccccc2)N(Cc2ccccc2F)C(=O)OC12CCN(Cc1c[nH]c3ccccc13)CC2 (stereo not given) |  |  | 20 µM (active)

SMILES | activity change, negative = cytotoxicity | outcome | Potency
O=C(c1cnccn1)N1CCC2(COc3ncccc3[S+](=O)([O-])N2)C1 (stereo not given) | -22.4% |  | 
CC(=O)Nc1ccc(-c2c(-c3ccc4c(c3)OCO4)nn(-c3cc(C)ccc3C)c2OC(C)=O)cc1 |  |  | 39.8 µM (active)
COc1ccccc1-c1[nH]nc2ncc(C(=O)N3CCN(Cc4ccccc4)CC3)nc12 |  |  | 100 µM (active)
CCOc1ccccc1C(=O)N1CCC(Oc2ncccc2C(=O)N(C)C)C1 (stereo not given) |  | inactive | 
O=C(c1ccccc1F)N1CCC(c2nn(-c3ccc(Cl)cc3)c(=O)[nH]2)CC1 |  |  | 79.4 µM (active)
CN1C[C@@H](NC(=O)CC(C)(C)C)C[C@H]1c1nc(Cc2ccccc2)no1 | -26.1% [at 172 µM] |  | 
Cc1c(-c2ccc(F)cc2)[nH]c2ccc(CNC(=O)c3ccc(CO)o3)cc12 |  |  | 31.6 µM (active)
O=C1CCN(C(=O)C2CCN(C(=O)CCCc3ccccc3)CC2)CCCCCCN1 | -9.4% |  | 
CNC(=O)[C@H]1C[C@H](Oc2cccnc2)CN1C(=O)NCCc1ccccc1 | -7.31% |  | 
COc1ccc(-n2nc(C3CCN(C(=O)c4ccc(Cl)nc4)CC3)[nH]c2=O)cc1 | 1.41% |  | 
CCn1ccc(C(=O)NC2CCCN(c3cc(-c4ccc(F)cc4)[nH]n3)C2)n1 (stereo not given) | -22.3% |  | 
CC(C)CC(=O)N1CCCN(c2nnc3ccccn23)CC1 |  | inactive | 
COc1cccc(CN2CCN(C(=O)c3cnc4ccccn4c3=O)CC2=O)c1 | -6.66% |  | 
O=C(c1ccccc1)N1CCN(C(=O)c2nc3cccnc3n(C3CC3)c2=O)CC1 | -15.7% |  | 
Cc1noc(-c2ccccc2OC2CCN(C(=O)c3cnccc3C)C2)n1 (stereo not given) | -0.104% |  | 
O=C(O)CCC(=O)N1Cc2[nH]cnc2C[C@H]1c1nc(-c2ccc3ccccc3c2)no1 | 2.68% [at 172 µM] |  | 
CC1=C[C@@H](CNS(=O)(=O)c2cccc(C#N)c2)[C@H](C(C)C)C[C@H]1CC(=O)N(C)Cc1cccnc1 |  |  | 39.8 µM (active)
COc1ccc(NC(=O)CCC2CCN(S(=O)(=O)c3ccc(C)cc3)CC2)cc1F | -5.83% |  | 
CNC(=O)N1CCC(C2CCN(C(=O)C3CC=CC3)C2)CC1 (stereo not given) | -10.2% |  | 
CCN(C1CCOCC1)C1CN(C(=O)C2CCC2)C1 |  | inactive | 
COCCN1C(=O)c2cccn2CC1CNC(=O)c1ccccc1F (stereo not given) | 4.36% |  | 
Cn1ncc2c(C(=O)NC3CCCCC3)cc(-c3cccnc3)nc21 | -18.9% [at 172 µM] |  | 
CCOC(=O)C1=C(C)NC(=O)NC1c1ccccc1 (stereo not given) |  | inactive | 
O=C(NC1CC1)c1ccc(CC2CCN(C(=O)C3CCOC3)CC2)cc1 (stereo not given) |  | inactive | 
CCCn1cc(C(=O)N2C[C@H](c3ccccc3)[C@@H](N)C2)c(C)n1 | 2.2% |  | 
